Where “and” joins values, the source holds several entries; their conditions need not be identical. Equal values may be shown once. Out of some 290,000 compounds screened, about 260 (0.09%) were called active. The sample holds actives, similar compounds and a random draw of the others, so the mix is not that of the screen. Rule as the data show it: active = inhibition above about 50%; inactive = the rest. Measured potencies and affinities stand elsewhere.

The record followed here is PubChem BioAssay AID1778 (Sanford-Burnham Center for Chemical Genomics, 2009).

Sequence of Kappa-type opioid receptor (Homo sapiens) (P41145 whole entry, looked up): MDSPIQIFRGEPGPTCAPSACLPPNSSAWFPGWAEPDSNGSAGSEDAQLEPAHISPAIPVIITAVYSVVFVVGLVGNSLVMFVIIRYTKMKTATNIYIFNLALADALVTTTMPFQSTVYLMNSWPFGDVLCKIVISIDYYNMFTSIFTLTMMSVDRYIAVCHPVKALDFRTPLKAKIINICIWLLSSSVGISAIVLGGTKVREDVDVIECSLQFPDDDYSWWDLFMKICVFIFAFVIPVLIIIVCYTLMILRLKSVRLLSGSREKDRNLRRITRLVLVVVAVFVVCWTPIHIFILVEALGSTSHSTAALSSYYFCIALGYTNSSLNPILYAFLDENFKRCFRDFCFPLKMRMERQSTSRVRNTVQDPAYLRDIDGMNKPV

The experiment has as its target Kappa-type opioid receptor (Homo sapiens) (UniProt P41145). Description: KOR antagonists, beta-arrestin recruitment, cell-based, luminescence, uHTS (AID 1778). Particulars: antagonist mode, stronger effect = higher value; at 10 µM unless noted.
Consider `Cc1ccc(NS(=O)(=O)c2cccc3cccnc23)c(Cl)c1`, for which the inhibition was 19.4% (inactive).

With `O=C(/C=C/c1cccnc1)/C=C/c1cccnc1`, the inhibition is 57.9% (active).

Take `CC1SCC(NC(=O)c2cccc(Cl)c2)CS1` (centres undefined): the inhibition was -29.1% (inactive).

With `C/C(=N\NC(=O)COc1ccccc1-c1ccccc1)c1ccc(O)cc1O`, the inhibition was -14.4% (inactive).

For the compound `CCOC(=O)c1c(CN2CCCCC2)n(C)c2ccc(OC)c(S(=O)(=O)c3ccccc3)c12`, the inhibition was 4.2% (inactive).

Consider `Cc1ccccc1Cn1c(=O)n(-c2ccccc2)c(=O)c2ccc(C(=O)NCc3ccco3)cc21`, for which the inhibition is 20.6% (inactive).

`Cc1ccc(NC(=O)C23CCC(C)(C(=O)[C@H]2Br)C3(C)C)cc1` (some centres undefined): the inhibition was -3.6% (inactive).

Regarding `O=C(CCc1ccccc1)Nc1nnc(-c2ccc3c(c2)OCCO3)o1`, the inhibition was 11.2% (inactive).

On to `Cc1cccnc1Nc1nc(-c2ccccc2)cs1`, for which the inhibition is 1.5% (inactive).

For the compound `C/C(=N\NC(=O)C(c1ccccc1)c1ccccc1)c1ccccn1`, the inhibition was 81.1% (active).

With `COc1cccc(N=Nc2ccc3ccccc3c2O)c1`, the inhibition was 1.7% [at 20 µM] (inactive).

`CCOC(=O)C1CCN(S(=O)(=O)c2cc(C(=O)N3CCCCC3)ccc2OC)CC1`: the inhibition is 2.3% (inactive).

As to `CSc1oc(-c2ccccc2)nc1S(=O)(=O)c1ccc(F)cc1`, the inhibition was -25.9% (inactive).

With `N=C1C(c2nc3ccccc3s2)=C(O)CN1CCCO`, the inhibition was 5.8% (inactive).

Consider `CCN(CC)CCCN=Cc1c(-c2ccccc2)[nH]n(-c2nc3ccccc3s2)c1=O`, for which the inhibition is 2.1% (inactive).

Take `C/C(=N\NC(=O)Cc1ccc(Cl)cc1)c1ccccc1O`: the inhibition was -29.7% [at 20 µM] (inactive).

As for `Cc1c(C(C)(C)C)s/c(=N/S(=O)(=O)c2ccccc2)n1C`, the inhibition is 1.7% (inactive).

Consider `CN1CC(=O)N(CC(=O)NCc2ccc(F)cc2)c2ccccc2C1=O`, for which the inhibition was 3% (inactive).

As to `CC(=O)Nc1ccc(S(=O)(=O)Nc2cccc3cccnc23)cc1`, the inhibition was -32.6% (inactive).

On to `Cn1c(CCNC(=O)c2ccccc2)nc2cc(NC(=O)C3CCCCC3)ccc21`, for which the inhibition is 1.3% (inactive).

In the case of `O=C(NNC1=Nc2ccccc2SC1)c1ccccc1F`, the inhibition is 10.4% (inactive).

Take `Cc1c(NS(=O)(=O)c2cccs2)cccc1-c1nc2cccnc2s1`: the inhibition is 6.3% (inactive).

With `Cc1ccc(C(=O)Nc2ccccc2Sc2ccccc2)cc1`, the inhibition is 5.8% (inactive).

As to `CCOc1cccc(C(=O)N(Cc2cccc(F)c2)C2CCS(=O)(=O)C2)c1` (centres undefined), the inhibition was -33.2% (inactive).

Take `CCC1CCC(C(=O)NC(C(=O)NCCc2ccc(S(N)(=O)=O)cc2)C(C)C)CC1` (centres undefined): the inhibition is -31% (inactive).

In the case of `CCNC(=O)NC(=O)C(C)OC(=O)CCS(=O)(=O)c1ccc(C)cc1` (centres undefined), the inhibition is -30.7% (inactive).

Take `Oc1c(CN2CCc3ccccc3C2)cc(Cl)c2cccnc12`: the inhibition is -4% (inactive).

As to `COc1cccc(NC(=O)CSc2nc3ccccc3n2C)c1`, the inhibition is 2.2% (inactive).

For the compound `Cc1sc2c(c1C)C(=O)NC(c1cccc(O)c1)N2` (centres undefined), the inhibition was 9.3% (inactive).

Take `Oc1csc(Cc2nc(-c3ccccc3F)cs2)n1`: the inhibition was -33.9% (inactive).

Regarding `COc1ccc(NC(=O)CCCN2C(=O)C(c3ccccc3)Oc3cccnc32)cc1OC` (centres undefined), the inhibition was 7% (inactive).

Take `O=C(NC(NC(=S)Nc1cccc(C(=O)O)c1)C(Cl)(Cl)Cl)OCc1ccccc1` (centres undefined): the inhibition was 3.3% (inactive).

On to `CCOc1ccc(C(=O)/C=C/Nc2ccc(S(=O)(=O)Nc3onc(C)c3C)cc2)cc1`, for which the inhibition is -11% (inactive).

With `COc1ccc(C(=O)N/N=C(\C)CC(=O)Nc2ccccn2)cc1OC`, the inhibition is 3.4% (inactive).

For the compound `O=C1CC(C2CCCO2)C(=O)N1c1ccccc1` (centres undefined), the inhibition was -21.9% (inactive).

Regarding `Oc1csc(Cc2nc(-c3ccc(-c4ccccc4)cc3)cs2)n1`, the inhibition is 3.4% (inactive).

In the case of `COc1ccc2nc(N3C(=O)CNC3=S)sc2c1`, the inhibition is 59.9% (inactive).

`COc1ccc(C[C@@H]2CN3C(=NC[C@@H]3C)N2C[C@H](C)NC(=O)c2ccc(C)c(Br)c2)cc1`: the inhibition is 40% (inactive).

On to `Oc1ccc2ccccc2c1N=Nc1ccccc1F`, for which the inhibition was 37.6% (inactive).

Turning to `Cc1ccc(NC(=O)c2nc(S(=O)(=O)Cc3ccccc3)ncc2Cl)cc1`, the inhibition was 14% (inactive).

For the compound `O=C(NCc1cccnc1)C1c2ccccc2C(=O)N1C1CCCCCC1` (centres undefined), the inhibition is -16.6% (inactive).

Turning to `CCc1ccc(CN2CCC(C(=O)Nc3cccc(-c4nnc(C)s4)c3)CC2)o1`, the inhibition was -24.6% (inactive).

For the compound `COc1ccc(N2CCN(C(=O)C(=O)c3c(C)n(C)c4ccccc34)CC2)cc1`, the inhibition was -32.2% (inactive).

Take `CCn1c(=O)c2sccc2n2c(CCCC(=O)NCCc3ccc(S(N)(=O)=O)cc3)nnc12`: the inhibition is -3% (inactive).

As for `CC(=O)N1CCc2cc(S(=O)(=O)NC(Cc3ccccc3)C(=O)NCCN3CCCCC3C)ccc21` (centres undefined), the inhibition was 15% (inactive).

As to `O=C1c2cccc3cccc(c23)C(=O)N1/N=C/c1ccc(O)cc1O`, the inhibition was -17.5% (inactive).

As for `CC1(C)CC(=O)C(/C=N/c2ccccn2)=C(O)C1`, the inhibition was 40.5% (inactive).

On to `COc1ccc(CNC(=O)C2CCN(S(=O)(=O)c3cccc4nonc34)CC2)cc1`, for which the inhibition was -3.2% (inactive).

As to `O=[N+]([O-])c1c(NCCCO)cc(Sc2nc3ccccc3s2)c2nonc12`, the inhibition is 42.1% (inactive).

Turning to `CCn1c(CNC(=O)c2ccco2)nnc1SCC(=O)Nc1cc(C(F)(F)F)ccc1Cl`, the inhibition is 1.4% (inactive).

As for `CN(CC(=O)NCCc1ccccc1)S(=O)(=O)c1cccc2nsnc12`, the inhibition was -1.3% (inactive).

As for `O=C(OCn1ncc(Br)c(Br)c1=O)c1c(F)cccc1F`, the inhibition is 28% (inactive).

Turning to `O=C(Sc1cccc2cccnc12)c1ccc(F)cc1`, the inhibition was 73.6% (active).

On to `N#CC(C#N)=C1C=CC=CN1/C(=C\c1ccccc1Cl)C(=O)c1ccccc1`, for which the inhibition was 26.8% (inactive).

As to `Cc1c(Cl)cccc1NC(=S)N1CCCN(Cc2ccccc2F)C1`, the inhibition is -15.1% (inactive).

Consider `Oc1[nH]c(=S)sc1C=C1N=c2ccccc2=N1`, for which the inhibition was 6.5% (inactive).

Take `COc1ccc(C)cc1N(C(=O)c1ccco1)C(C(=O)NC1CCCC1)c1ccc(N2CCOCC2)cc1` (centres undefined): the inhibition is 5.8% (inactive).

With `N#CC1=C(N)Oc2n[nH]c(-c3ccccc3)c2C1c1cccc(OC(=O)N2CCOCC2)c1` (centres undefined), the inhibition is 15.5% (inactive).

In the case of `CC(C)(C)c1ccc(-n2nc(C(N)=O)c(O)cc2=O)cc1`, the inhibition is -2% (inactive).

Turning to `C/C(=N\NC(=O)c1cc(Br)ccc1O)c1cccs1`, the inhibition is -5.5% (inactive).

Consider `CN(CC(=O)Nc1ccc(F)c(F)c1F)C(=O)c1ccc(=O)[nH]c1`, for which the inhibition is 31.4% (inactive).

Regarding `COCCN=c1scc(-c2ccc3c(c2)NC(=O)CO3)n1/N=C(\C)c1ccc(O)cc1`, the inhibition is 15.8% (inactive).

For the compound `Cc1nc(Cl)c(Cl)n1CCOc1ccccc1`, the inhibition was -4.6% (inactive).

Take `CCN1CCN(CCC(=O)Nc2ccc(C)cc2)CC1`: the inhibition was -48.9% [at 20 µM] (inactive).

Consider `CCCN1C(=O)/C(=C\C=C2/Sc3ccccc3N2CC)SC1=S`, for which the inhibition was -42.6% [at 20 µM] (inactive).

On to `CC(CCc1ccc(O)cc1)NCCC(c1ccccc1)c1ccccc1` (centres undefined), for which the inhibition is 42.6% (inactive).

As for `C[C@H](NC(=O)c1ccccc1)C(=O)Nc1nc(-c2ccccn2)cs1`, the inhibition was -31% (inactive).

Turning to `Fc1ccccc1/C=N/Nc1ncnc2ccccc12`, the inhibition is 10.9% (inactive).

Consider `COc1ccc(NC(=S)NC(NC(=O)c2cccc3ccccc23)C(Cl)(Cl)Cl)c([N+](=O)[O-])c1` (centres undefined), for which the inhibition was -86.5% (inactive).

On to `CC(C)NS(=O)(=O)c1ccc(CCC(=O)Nc2ccc3c(c2)OCCO3)cc1`, for which the inhibition is 7.5% (inactive).

As for `O=C(Cn1c(=O)c2cccn2c2cccnc21)NCCCN1CCN(c2ccc(F)cc2)CC1`, the inhibition was -19.4% (inactive).

In the case of `O=C(C#Cc1ccccc1)c1cccc([N+](=O)[O-])c1`, the inhibition is -9.6% (inactive).

On to `C(=N\Nc1nc(-c2ccccn2)nc2ccccc12)/c1ccccc1`, for which the inhibition was 76.2% (active).

With `CCCCN(C)CC(O)Cn1cc(/C=C/C(=O)c2cccs2)c2ccccc21` (centres undefined), the inhibition was 19.9% (inactive).

For `CC(=O)OC[C@H]1O[C@@H](O/N=C/[C@@H](C)[C@H](OCc2ccccc2)C(C)C)[C@H](OC(C)=O)[C@@H](OC(C)=O)[C@@H]1OC(C)=O`, the inhibition was -20.6% (inactive).

In the case of `COc1cc(NC(=O)CN2CCCCC2)c(C)cc1[N+](=O)[O-]`, the inhibition is 13% (inactive).

Regarding `C/C(=N\S(=O)(=O)c1ccc(C)cc1)NC(=S)Nc1ccc(C)cc1`, the inhibition was -12% (inactive).

Turning to `CN1CCN(C2CC(=O)N(CCc3ccccc3)C2=O)CC1` (centres undefined), the inhibition is 10.4% (inactive).

In the case of `CCOC(=O)C1=C(CSc2nc(-c3ccncc3)ccc2C#N)OC(N)=C(C#N)C1c1ccc(OC)cc1` (centres undefined), the inhibition was -4.9% (inactive).

On to `CCN1CCN(CC(=O)N2N=C(c3cccs3)CC2c2ccc(F)cc2)C(=O)C1=O` (centres undefined), for which the inhibition was 0.6% (inactive).

As to `O=C1C(Cl)=C(Nc2ccccc2)C(=O)c2ccccc21`, the inhibition was 15.5% (inactive).

Consider `COc1cccc2sc(Nc3nc(-c4cc5ccccc5oc4=O)cs3)nc12`, for which the inhibition is -2.1% (inactive).

As to `O=C(O)CSc1cccc2cccnc12`, the inhibition is -59.2% (inactive) and -13% (inactive).

For `CCCN1C(=O)/C(=C\C=C2/Sc3ccccc3N2CCO)SC1=S`, the inhibition is 17.8% (inactive).

As for `COc1ccc(C(c2nnnn2C2CCCC2)N2CCC(C)CC2)cc1` (centres undefined), the inhibition is -3% (inactive).

Take `O=C(CSc1nnc(NC(=O)c2ccc(F)cc2)s1)NCc1ccco1`: the inhibition was 22.3% (inactive).

As for `Fc1ccccc1COc1ccc(/C=N/NC(=S)NCc2ccccc2)cc1`, the inhibition was -4.9% (inactive).

Regarding `O=C(CN1C(=O)S/C(=C\c2ccc(F)cc2)C1=O)NCCCn1ccnc1`, the inhibition is 1.3% (inactive).

As to `Cc1ccc(CN(C(=O)Cn2nnc3ccccc32)C(C(=O)NCc2ccco2)c2cccs2)cc1` (centres undefined), the inhibition is 17.9% (inactive).

Consider `CCc1nnc(NC(=O)c2c(OC)cccc2OC)s1`, for which the inhibition is -5.6% (inactive).

As for `CCOc1ccc(S(=O)(=O)N(C)CC(=O)NCc2ccco2)cc1`, the inhibition was 5% (inactive).

With `CCCN1C2CCCC1CC(NC(=O)c1ccccc1OCC)C2` (centres undefined), the inhibition is 12% (inactive).

For the compound `C/C(=N\NC(=O)COc1ccccc1-c1ccccc1)c1ccccn1`, the inhibition was 99% (active).

As for `COc1ccc(OCc2nnc(SCC(=O)Nc3ccccc3C#N)o2)cc1`, the inhibition was -9.7% (inactive).

Usually inhibition stands for the change of the read-out against control, counted positive when it falls.
